Data: PubChem BioAssay (NCI)
The panel holds about 79,000 compounds, 15% with a hit somewhere; the sample as a whole holds those more often. Active and inactive are the calls of the source. Rule as the data show it: active = growth inhibition above about 70%; inactive = the rest.

How the values were obtained:
[1] = NCI Yeast Anticancer Drug Screen. Data for the rad50 strain (AID 155);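 also: 0% = growth of vehicle-only cultures of the same strain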; conditions: S. cerevisiae rad50 strain growth inhibition, hits give high values
Outline: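 Vehicle-treated cultures provide the reference for the growth inhibition reported for compound-exposed, repair-deficient yeast.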

[2] = NCI Yeast Anticancer Drug Screen. Data for the mec2-1 strain (AID 157); conditions: S. cerevisiae mec2-1 strain, hits give high values
Outline: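 Strain: mec2-1 (DNA repair/cell cycle alteration). Compound exposure, then growth measured; inhibition expressed relative to vehicle.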

[3] = NCI Yeast Anticancer Drug Screen. Data for the sgs1 mgt1 strain (AID 161);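 also: 0% = growth of cultures given vehicle only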; conditions: S. cerevisiae sgs1 mgt1 strain, hits give high values
Outline: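 Read-out: growth inhibition vs vehicle controls. Cells: mutant yeast strain deficient in DNA damage repair.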

[4] = NCI Yeast Anticancer Drug Screen. Data for the cln2 rad14 strain (AID 165);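 also: 0% = growth equal to vehicle treated cultures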; conditions: S. cerevisiae cln2 rad14 strain, hits give high values
Outline: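 Compounds are applied to the cln2 rad14 yeast strain, and growth is then compared with that of vehicle-treated cultures to give inhibition.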

[5] = NCI Yeast Anticancer Drug Screen. Data for the bub3 strain (AID 167); conditions: S. cerevisiae bub3 mutant strain, hits give high values
Outline: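 Mutant yeast screening strain plus compound; vehicle-treated cultures serve as the 0% inhibition reference.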

[6] = NCI Yeast Anticancer Drug Screen. Data for the mlh1 rad18 strain (AID 175); conditions: S. cerevisiae mlh1 rad18 strain growth inhibition, hits give high values
Outline: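 Read-out is yeast growth inhibition, calculated against vehicle-only controls. The compound was applied to a strain engineered with DNA damage repair alterations.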

[7] = at 5.0 µM (retest, dose inferred, filed as 0.5)
[8] = at 50.0 µM (retest, dose inferred, filed as 5.0)

Measured: growth inhibition

CC1(C)NNC(=S)NN1
inactive: [1]; [7] 2% | [1]; [8] 12% | [1]; at 50.0 µM 5.95% | [2]; [7] -3% | [2]; [8] 8% | [2]; at 50.0 µM 15.4% | [3]; [7] 4% | [3]; [8] 14% | [3]; at 50.0 µM 21.3% | [4]; [7] 12% | [4]; [8] 7% | [4]; at 50.0 µM 9.75% | [5]; [7] 23% | [5]; [8] 5% | [5]; at 50.0 µM 2.4% | [6]; [7] 20% | [6]; [8] 8% | [6]; at 50.0 µM 41.8%

O=c1[nH]c2cc(Cl)ccc2nc1/C=C(\O)c1ccccn1
inactive: [1]; [7] 20% | [1]; at 50.0 µM 60% | [2]; [7] 7% | [2]; [8] 49% | [2]; at 50.0 µM 37.8% | [3]; [7] 8% | [4]; [7] 8% | [4]; [8] 64% | [4]; at 50.0 µM 34.1% | [5]; [7] 21% | [5]; [8] 27% | [5]; at 50.0 µM 44.5% | [6]; [7] -1%
active: [1]; [8] 79% | [3]; [8] 71% | [3]; at 50.0 µM 74.8% | [6]; [8] 82% | [6]; at 50.0 µM 88%

C[C@]12C/C(=C/C(F)(F)F)C(=O)C[C@@H]1CC[C@@H]1[C@@H]2CC[C@]2(C)[C@@H](C(=O)O)CC[C@@H]12
inactive: [1]; [7] 32% | [1]; at 50.0 µM 31.5% | [2]; at 50.0 µM 39.4% | [4]; [7] 24% | [4]; at 50.0 µM 55.7% | [5]; at 50.0 µM 26.1% | [6]; at 50.0 µM 48.4%
active: [1]; [8] 91% | [2]; [7] 92% | [2]; [8] 97% | [3]; [7] 87% | [3]; [8] 95% | [3]; at 50.0 µM 72.1% | [4]; [8] 87% | [5]; [7] 89% | [5]; [8] 95% | [6]; [7] 93% | [6]; [8] 96%

CCCC(=O)OCc1cc(=O)n(C)c2c3c4c(cc12)c(C)cc(=O)n4CO3
inactive: [1]; at 50.0 µM 25% | [2]; [7] 58% | [2]; at 50.0 µM -11.2% | [3]; at 50.0 µM 22.8% | [4]; [7] 63% | [4]; at 50.0 µM 13.6% | [5]; at 50.0 µM -11% | [6]; at 50.0 µM 22.4%
active: [1]; [7] 86% | [1]; [8] 99% | [2]; [8] 100% | [3]; [7] 79% | [3]; [8] 100% | [4]; [8] 99% | [5]; [7] 84% | [5]; [8] 98% | [6]; [7] 83% | [6]; [8] 99%

C/C=C/C1=C(Cl)C(=O)[C@@H](Cl)[C@@]1(O)C(=O)OC
inactive: [1]; [7] 48% | [2]; [7] 61% | [4]; [7] 21% | [5]; [7] 66%
active: [1]; [8] 97% | [1]; at 50.0 µM 87% | [2]; [8] 99% | [2]; at 50.0 µM 90.1% | [3]; [7] 78% | [3]; [8] 99% | [3]; at 50.0 µM 91% | [4]; [8] 97% | [4]; at 50.0 µM 79.2% | [5]; [8] 95% | [5]; at 50.0 µM 87.3% | [6]; [7] 85% | [6]; [8] 99% | [6]; at 50.0 µM 90.2%

O=C(O)/C=C/C(=O)Nc1cccc2ccccc12
active: [3]; [8] 100% | [4]; [8] 100% | [5]; [8] 100%
inactive: [1]; [7] 40% | [1]; [8] 40% | [1]; at 50.0 µM 6.35% | [2]; [7] 44% | [2]; [8] 49% | [2]; at 50.0 µM 35.9% | [3]; [7] 21% | [3]; at 50.0 µM 55.5% | [4]; [7] 39% | [4]; at 50.0 µM 2.25% | [5]; [7] 64% | [5]; at 50.0 µM 55% | [6]; [7] 26% | [6]; [8] 44% | [6]; at 50.0 µM 16.8%

COC(=O)[C@@H]1c2cc3c(c(O)c2[C@@H](OC)C[C@@]1(C)O)C(=O)c1c(O)cc2c(c1C3=O)OC1O[C@@]2(C)[C@H](O)[C@@H](N(C)C)[C@@H]1O
inactive: [1]; [7] 15% | [1]; at 50.0 µM 64.2% | [2]; [7] 10% | [3]; [7] 9% | [4]; [7] 4% | [5]; [7] 5% | [6]; [7] 12%
active: [1]; [8] 98% | [2]; [8] 95% | [2]; at 50.0 µM 94% | [3]; [8] 98% | [3]; at 50.0 µM 94% | [4]; [8] 97% | [4]; at 50.0 µM 87.5% | [5]; [8] 97% | [5]; at 50.0 µM 92.8% | [6]; [8] 97% | [6]; at 50.0 µM 92.4%

COC1=CC(=O)c2c(O)c3c(c(O)c2C1=O)OC1(Oc2c(cc4cc(C)oc(=O)c4c2O)CC1O)C3O (stereo not given)
active: [1]; [7] 96% | [1]; [8] 97% | [1]; at 50.0 µM 91.1% | [2]; [7] 98% | [2]; [8] 99% | [2]; at 50.0 µM 92.5% | [3]; [7] 97% | [3]; [8] 98% | [3]; at 50.0 µM 92.8% | [4]; [7] 98% | [4]; [8] 99% | [4]; at 50.0 µM 90.5% | [5]; [7] 99% | [5]; [8] 99% | [5]; at 50.0 µM 91% | [6]; [7] 97% | [6]; [8] 98% | [6]; at 50.0 µM 91%

Cc1ccc(S(=O)(=O)N/N=C2/CCC3(O)CC2(C)CCC2[C@H]3CC2(C)C)cc1 (stereo not given in full)
inactive: [1]; [7] 17% | [1]; at 50.0 µM 66.7% | [2]; [7] -7% | [2]; at 50.0 µM 57.2% | [3]; [7] 1% | [3]; [8] 54% | [4]; [7] 13% | [4]; [8] 69% | [5]; [7] 2% | [6]; [7] 5%
active: [1]; [8] 72% | [2]; [8] 83% | [3]; at 50.0 µM 70.2% | [4]; at 50.0 µM 83.8% | [5]; [8] 86% | [5]; at 50.0 µM 75% | [6]; [8] 88% | [6]; at 50.0 µM 70.7%

S=C(N/N=C(/c1ccccc1)c1ccccn1)N1CCCCC1
active: [1]; [8] 98% | [1]; at 50.0 µM 80.2% | [2]; [8] 98% | [2]; at 50.0 µM 86.3% | [3]; [8] 98% | [3]; at 50.0 µM 88.2% | [4]; [8] 97% | [4]; at 50.0 µM 89% | [5]; [8] 97% | [5]; at 50.0 µM 90.2% | [6]; [7] 83% | [6]; [8] 98% | [6]; at 50.0 µM 90.8%
inactive: [1]; [7] 58% | [2]; [7] 27% | [3]; [7] 66% | [4]; [7] 30% | [5]; [7] 54%
